Bioassay records as filed in PubChem.
Shown are actives, neighbours in structure and some others; about 2.9% of the full set was active somewhere.
ATXN2 expr inh: Primary qHTS for Inhibitors of ATXN expression; HEK-293 ATXN2-luciferase reporter, luminescence, 24 h; Potency, µM (top dose mostly 57 µM), without a hit: at the top dose activity change, negative = inhibition, actives largely listed as inhibitors; 0.72% of 360,000 active; note: % is set by controls: 0 for no effect and ±100 for the full control effect; nearly all actives have a fitted effect of over 55% in size
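qHTS (up to 57 uM final) was run with 24 h compound exposure of reporter cells at 37 °C. Each well was multiplexed: SteadyGlo luminescence measured ATXN2-luciferase expression after a fluorogenic Gly-Phe-AFC viability readout (25 uM final).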
Nrf2 inh: Nrf2 qHTS screen for inhibitors | A549 ARE-Fluc reporter, luciferase luminescence, 18-24 h | Potency, µM (series often up to 46 µM), inactives show top-dose activity change, negative = inhibition, actives largely listed as inhibitors | 2.1% of 360,000 active | AID 504444, 2011; note: % is set by controls: 0 for no effect and ±100 for the full control effect; nearly all actives have a fitted effect of over 60% in size
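Cells were seeded and rested 2 h, then exposed to compounds for 18-24 h. CellTiter-Fluor was read first as a viability measure. BugLite was added 15 min before the final luminescent read of ARE-luciferase activity in A549 cells.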
S2 tox: Viability Counterscreen for Primary qHTS for Inhibitors of ATXN expression; S2 cells (HEK-293 line with an ATXN2-luciferase reporter) viability, CellTiter-Fluor protease fluorescence, 24 h; Potency, µM (doses to about 56.7 µM), hits mostly cytotoxic; 0.49% of 400,000 active; AID 651635, 2014; note: nearly all actives have a fitted effect of over 40% in size
Nrf2 ARE act: qHTS of Nrf2 Activators. AREc32 ARE-luciferase reporter (MCF7-derived line), luminescence, 24 h. Potency, µM (highest dose often 46.1 µM), without a hit: at the highest dose activation, usual class: activators. 0.31% of 410,000 active; note: % of control where 0% means no effect; nearly all actives have a fitted effect of over 65% in size
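AREc32 cells carrying an ARE-driven firefly luciferase, 1000 cells/well in OPTI-MEM with 5% FBS, dosed after overnight attachment and incubated 24 hr at 37 deg C. Steady-Glo luminescence read after 30 min at RT.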
A549 tox-1: Nrf2 qHTS screen for inhibitors: counterscreen for cytotoxicity; A549 ARE-Fluc cells, CellTiter-Fluor viability, 18-24 h; Potency, µM (series often up to 46 µM), without a hit: at the highest dose activity change, negative = cytotoxicity, most hits filed as inhibitors; 0.16% of 390,000 active; note: % is set by controls: 0 for no effect and ±100 for the full control effect
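A549 ARE_Fluc cells in 5% FBS OPTI-MEM were exposed to compounds in concentration-response for 18-24 h at 37 deg C. Viability was read by CellTiter-Fluor fluorescence (Ex 405/Em 525) after 30 min, before the luciferase read.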
FLuc enzyme inh: Nrf2 qHTS screen for inhibitors: Purified Fluc Biochemical Counterscreen for Hit Validation | shares compounds with Nrf2 inh | purified firefly luciferase, luminescence inhibition | Potency, µM (top dose mostly 57.5 µM), for the others: at the top dose activity change, negative = inhibition, most hits filed as inhibitors | 4% of 1,400 active | AID 720522, 2013; note: % is set by controls: 0 for no effect and ±100 for the full control effect; nearly all actives have a fitted effect of over 65% in size
Target sequence (P08659 whole entry, looked up): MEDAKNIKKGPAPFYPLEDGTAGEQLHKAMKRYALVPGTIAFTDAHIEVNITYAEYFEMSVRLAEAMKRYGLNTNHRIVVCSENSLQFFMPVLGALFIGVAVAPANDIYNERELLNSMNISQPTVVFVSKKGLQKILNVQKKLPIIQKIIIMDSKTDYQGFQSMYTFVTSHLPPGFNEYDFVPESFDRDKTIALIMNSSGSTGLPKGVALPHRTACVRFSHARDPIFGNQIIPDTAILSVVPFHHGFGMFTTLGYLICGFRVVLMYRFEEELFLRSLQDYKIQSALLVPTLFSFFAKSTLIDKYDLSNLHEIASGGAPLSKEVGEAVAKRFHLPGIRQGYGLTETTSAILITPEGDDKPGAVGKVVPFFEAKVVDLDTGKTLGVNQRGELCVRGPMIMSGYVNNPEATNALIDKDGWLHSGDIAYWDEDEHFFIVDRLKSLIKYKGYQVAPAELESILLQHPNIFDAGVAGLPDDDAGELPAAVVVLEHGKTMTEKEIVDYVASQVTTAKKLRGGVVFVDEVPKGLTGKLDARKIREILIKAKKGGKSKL
A549 tox-2: Nrf2 qHTS screen for inhibitors: A549 ARE-Fluc Cytotoxicity Counterscreen for Hit Validation; 2% of 1,400 active; Potency, µM (doses to about 46.1 µM), for the others: top-dose activity change, negative = cytotoxicity, actives largely listed as inhibitors; shares compounds with Nrf2 inh; AID 720523, 2013; A549 ARE-Fluc cells, cytotoxicity counterscreen;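 note: cells exposed to compounds for 18 to 24 hours; % is set by controls: 0 for no effect and ±100 for the full control effect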
Nrf2 ARE inh: Nrf2 qHTS screen for inhibitors: Nrf2 A549 ARE-Fluc Confirmation Assay for Hit Validation; shares compounds with Nrf2 inh; A549 ARE-firefly luciferase reporter, luminescence; Potency, µM (series often up to 46.1 µM), for inactives: at the highest dose activity change, negative = inhibition, hits mostly inhibitors; 74% of 1,400 active; note: % is set by controls: 0 for no effect and ±100 for the full control effect; nearly all actives have a fitted effect of over 65% in size
The depositor's hits bear a star; i = inactive; ? = inconclusive; nt = no result given; [ ] = another dose, or the depositor's remark. Calls come from the whole dose curve; as a rule, active = well fitted curve in the direction sought with a large enough effect; inconclusive = small, poorly fitted or top-dose-only effect, or another doubt; inactive = no such curve, though single readings can be large; an effect the other way counts as inactive or inconclusive. Potency is the fitted concentration of half-maximal effect.

SMILES	ATXN2 expr inh	Nrf2 inh	S2 tox	Nrf2 ARE act	A549 tox-1	FLuc enzyme inh	A549 tox-2	Nrf2 ARE inh
COCCCn1c(=O)c2sccc2n(Cc2cccc(C)c2)c1=O	nt	-18.4%	i	0.3%	-0.8%	nt	nt	nt
COc1ccc(OC)c(NC(=O)CSc2ncnc3c2cnn3-c2ccccc2Cl)c1	-32.1%	4.61µM*	i	3.0%	?	-0.3%	-15.0%	nt
Nc1cc[n+](CC(=O)c2ccccc2)cc1	nt	8.2µM*	i	0.1%	-11.0%	2.9%	-13.1%	?
Cc1cc(CNC(=O)COc2ccccc2F)c2ccccc2n1	-23.3%	?	i	2.5%	-19.0%	nt	nt	nt
COc1ccccc1NC(=S)NN=C(C)c1ccccn1	-56.7%	1.16µM*	?	-0.3%	-17.8%	-28.5%	-21.9%	2.59µM*
Cc1ccc(C(=O)NNC(=O)CCCN2C(=O)/C(=C/c3ccccc3Cl)SC2=S)cc1	?	9.2µM*	i	-1.4%	?	?	-4.1%	?
COc1ccc(S(=O)(=O)n2nc(OC(=O)c3ccc(C)cc3)cc2N)cc1	-16.2%	0.581µM*	i	-1.9%	-14.4%	-23.0%	4.8%	nt
CCOc1ccc(Oc2ccccc2NC(=O)CSCC(=O)Nc2cc(C)on2)cc1	-23.2%	9.2µM*	i	2.0%	-18.6%	-1.5%	-7.1%	7.31µM*
Cc1cccc(COc2ccc(-c3cc(C(F)(F)F)n4nc(C)cc4n3)cc2)c1	14.1%	?	i	-0.8%	0.0%	nt	nt	nt
Cc1ccc(C(=O)CSc2nsc(C)c2C#N)cc1	48.2%	?	i	6.0%	-12.6%	nt	nt	nt
COC(=O)c1ccccc1-c1c2ccc(=N)cc-2oc2cc(N)ccc12	?	1.16µM*	nt	-0.7%	-11.2%	3.2%	-6.3%	8.2µM*
CCc1c(Cl)nc(N)nc1Nc1ccccc1Cl	-9.3%	-1.3%	i	1.7%	0.0%	nt	nt	nt
COc1ccc(-c2c(C)sc(NC(=O)c3ccnn3C)c2C#N)cc1	-21.2%	6.51µM*	i	4.9%	-9.5%	-13.9%	?	nt
NC(=S)N/N=C/c1ncc(C(F)(F)F)cc1Cl	7.94µM*	4.11µM*	14.1µM*	10.3%	?	-1.5%	?	5.17µM*
CCOC(=O)c1c(C)c(C(=O)NCCCOC)c(C)n1C	1.5%	-8.0%	i	-0.6%	1.2%	nt	nt	nt
CCOc1ccc(-c2c[n+]3c(n2-c2ccccc2)CCCCC3)cc1	?	0.92µM*	i	-0.1%	?	0.7%	-16.0%	10.3µM*
CC1CCC(NC(=O)C2(C)Cc3ccccc3C(=O)N2Cc2ccc(Cl)cc2)CC1 (stereo not drawn)	nt	-2.9%	nt	4.1%	-16.3%	nt	nt	nt
CC[N+]1(CC)CC2=Cc3c(ccc4ccccc34)CC2C1 (stereo not drawn)	1.7%	?	i	2.4%	-11.2%	nt	nt	nt
Cn1c2c(c(=O)[nH]c1=O)C(c1cccc(O)c1)C1=C(N2)c2ccccc2C1=O (stereo not drawn)	?	8.2µM*	?	0.2%[9.22 µM]	-24.5%	-25.2%	?	4.61µM*
CCOC(=O)c1c(NC(=O)Cn2c(C)nc3ccccc32)sc2c1CCC2	?	5.8µM*	?	-0.2%	-3.9%	0.9%	-10.1%	?
CN1C(=O)/C(=C/c2ccccc2Cl)Sc2ccc(C(=O)N3CCCC3)cc21	nt	2.7%	i	10.4%	1.4%	nt	nt	nt
CC(C#N)(Cc1ccccc1)Nc1ccccc1 (stereo not drawn)	nt	19.8%	i	1.1%	8.9%	nt	nt	nt
COc1ccc(-n2c(-c3ccc(Br)cc3)c[n+]3c2CCCCC3)cc1	?	?	i	2.5%	-2.2%	nt	nt	nt
CN(c1ccc(C(=O)NCc2ccccc2)cc1)S(C)(=O)=O	12.2%	14.7%	i	-0.3%	10.5%	nt	nt	nt
COc1cc(/C=N/NC(=O)C(NC(=O)c2ccccc2)c2n[nH]c(=O)c3ccccc23)ccc1OCC(N)=O (stereo not drawn)	2.3%	-17.0%	i	0.2%	5.1%	nt	nt	nt
SMILES	ATXN2 expr inh	Nrf2 inh	S2 tox	Nrf2 ARE act	A549 tox-1	FLuc enzyme inh	A549 tox-2	Nrf2 ARE inh
Oc1c(Br)cc(/C=N/Nc2ccc(Cl)nn2)cc1Br	11.2%	-7.0%	nt	9.0%	-0.1%	nt	nt	nt
COc1ccccc1CNC(=O)c1cnc2sc(N3CCOCC3)nn2c1=O	nt	?	nt	4.5%	0.0%	nt	nt	nt
c1csc(CNc2ncnc3sccc23)c1	-14.2%	5.8µM*	i	12.8%	-17.3%	0.7%	1.1%	7.31µM*
CC(=O)OCC1OC(n2cc(F)c(=O)[nH]c2=O)C(OC(C)=O)C1OC(C)=O (stereo not drawn)	nt	?	i	-2.0%	-6.7%	nt	nt	nt
S=C(NCc1ccccc1)Nc1cccc2cnccc12	?	2.59µM*	i	3.9%	-13.1%	-13.7%	-2.2%	7.31µM*
CCOc1cc(S(=O)(=O)NCc2cccs2)ccc1Cl	3.0%	-8.3%	i	3.3%	-1.8%	nt	nt	nt
Cc1cc(C)nc(/N=C2\NC(=O)CC(C(=O)O)N2CCc2c[nH]c3ccccc23)n1 (stereo not drawn)	-20.4%	-14.1%	i	0.1%	-13.1%	nt	nt	nt
CC1CCCCC1NS(=O)(=O)c1ccc(S(=O)(=O)NCc2ccncc2)cc1 (stereo not drawn)	-8.7%	2.31µM*	i	-0.5%	-14.4%	0.7%	-10.6%	3.66µM*
C[n+]1ccccc1/C=C/c1ccc([N+](=O)[O-])cc1	-2.8%	3.66µM*	i	0.1%	?	1.1%	?	7.31µM*
COc1cccc(C2C=C(c3ccccc3)Nc3c(C(=O)Nc4ccccc4)cnn32)c1OC (stereo not drawn)	nt	2.31µM*	nt	4.3%	-11.3%	2.0%	-13.4%	?
